# In PubChem BioAssay AID602373 (National Center for Advancing Translational Sciences (NCATS), 2012):
# “And” between values parts separate entries of the source, which are not always exact repeats. Equal entries are not always repeated. Results filed as inconclusive are left out. Values without a mark were called inactive. The source made the active and inactive calls. Calls follow the shape of the dose curve; as a rule, active = well fitted inhibition curve with a large enough effect; inconclusive = small, poorly fitted or top-dose-only effect; inactive = no such curve, though single readings can be large or run the other way.
# Experiment: qHTS Assay for Inhibitors of Bacillus subtilis Sfp phosphopantetheinyl transferase (PPTase): Hepg2 Assay
# Conditions: HepG2 cytotoxicity counter-screen; series mostly up to 46.1 µM; activity change, negative = inhibition: at the top concentration
# Excerpt: The covalent attachment of a phosphopantetheinyl (4'-PP) arm to a variety of synthases and other proteins is a key posttranslational protein modification. The 4'-PP is installed on the proteins post-translationally from coenzyme A (CoA) on a conserved serine residue by action of phosphopantetheinyl transferase (PPTase) enzymes. Phosphopantetheinylation is essential for synthase activity, and removal of the PPTase gene precludes natural product synthesis in microorganisms, or in the case of fatty acid biosynthesis, renders the organism unviable. PPTase enzymes belong to a distinct structural superfamily. Within bacteria, these enzymes are grouped into two classes based upon primary structure, the AcpS-Type and Sfp-Type PPTases.
# Sfp-type PPTases, corresponding to an activator of surfactin production in Bacillus subtilis, are responsible for modifying type I polyketide and nonribosomal peptide synthases of prokaryotes. Sfp-type PPTases are responsible for the activation of a variety of pathogen-associated virulence factors. Among these compounds are toxins such as mycolactone from Mycobacterium ulcerans, siderophores such as vibriobactin from Vibrio cholerae or mycobactin from Mycobacterium tuberculosis, as well as the mycolic acids which form the waxy cell wall of Mycobacteria. The biosyntheses of these natural products are considered attractive targets for drug design.
# In search of small molecule Sfp-PPTase inhibitors, a fluorescence quenching assay was developed for detection of Bacillus subtilis Sfp-PPTase enzymatic activity in a miniaturized high-throughput format. The consensus ybbr acceptor peptide […] was N-terminally labeled with Black Hole Quencher-2 (BHQ-2) and used in combination with rhodamine-labeled coenzyme A as a co-substrate.
# Phosphopantetheinyl transfer is a process essential to cellular viability and maintenance in all forms of life. Cell-permeable and stable compounds acting as PPTase inhibitors are anticipated to be growth inhibitory agents. This assay sought to assess the toxicity of test compounds in the HepG2 hepatocarcinoma cells; a human cell line whose use additionally determines the toxicity of test article metabolites.
# NIH Chemical Genomics Center [NCGC]
# NIH Molecular Libraries Probe Centers Network [MLPCN]
# Assay Submitter (PI): Michale Burkart, University of California, San Diego
# Test compounds' toxicity was assessed by measuring cellular ATP content using a luciferase-coupled ATP quantitation assay (CellTiter-Glo; Promega, Madison, WI). In this assay, luminescent signal is proportional to amount of ATP, and thus to the number of metabolically competent cells. Briefly, Hepg2 cell suspension (5 uL, 4 x 10^5 cells/mL) was dispensed into 1,536-well tissue-culture treated white/solid bottom assay plates (Greiner Bio-One North America, Monroe, NC) using a Flying Reagent Dispenser (Aurora Discovery, Carlsbad, CA). Cells were incubated at 37 deg C for 6 hr to allow for cell attachment, followed by addition of compounds via pin tool (Kalypsys, San Diego, CA). After compound addition, plates were incubated for 48 hr at 37 deg C. At the end of the incubation period, CellTiter-Glo reagent (5 uL) was added, plates were incubated at room temperature in the dark for 30 min, and the luminescence intensity of each well was determined using a ViewLux plate reader (PerkinElmer, Shelton, CT). The positive control was 92 uM and 41 uM of tetra-N-Octylammonium bromide, and the negative control was DMSO.
Structure (SMILES),"activity change, negative = inhibition [%]",Potency
Cc1cc(C)nc(NC(=S)N2CCN(c3ccc(NS(C)(=O)=O)nn3)CC2)c1,0.438,–
Cc1cc(C)nc(NC(=S)N2CCN(c3ncnc4sccc34)CC2)c1,–,15.8 µM (active)
Cc1cc(C)nc(NC(=S)N2CCN(c3ccc(C(F)(F)F)cc3[N+](=O)[O-])CC2)c1,-9.46,–
Cc1cc(C)nc(NC(=S)N2CCN(c3cc(C(F)(F)F)nc4ccc(C(F)(F)F)cc34)CC2)c1,-2.74,–
COc1cccc(NC(=S)N2CCN(c3cccc(Cl)c3Cl)CC2)n1,-0.194,–
CN(C)c1ccc2nc(NC(=S)N3CCN(c4cccc(C(F)(F)F)c4)CC3)sc2c1,–,8.88 µM (active)
COc1cccc(NC(=S)N2CCN(c3ccc(Cl)c(Cl)c3)CC2)n1,4.44,–
Cc1cc(C)nc(NC(=S)N2CCN(c3ncccc3Cl)CC2)c1,2.69,–
COc1ccnc(NC(=S)N2CCN(c3cccc(Cl)c3Cl)CC2)c1,-11.5,–
Cc1cc(C)nc(NC(=S)N2CCN(c3cc(F)cc(F)c3)CC2)c1,3.56,–
Cc1ccnc(NC(=S)N2CCN(c3cc(C(F)(F)F)cc(C(F)(F)F)c3)CC2)c1,–,7.91 µM (active)
Cc1ccnc(NC(=S)N2CCN(c3cccc(C(F)(F)F)c3)C[C@@H]2C)c1,-7.74,–
CC(=O)N1CCN(C(=S)Nc2cc(C)ccn2)CC1,4.75,–
Cc1cc(C)nc(NC(=S)N2CCN(c3ccc4occc4c3)CC2)c1,-5.28,–
Cc1cc(C)nc(NC(=S)N2CCN(c3ccccn3)CC2)c1,–,inactive
Cc1cc(C)nc(NC(=C(C#N)C#N)N2CCN(c3cccc(C(F)(F)F)c3)CC2)c1,–,inactive
S=C(Nc1cc(Cl)ccn1)N1CCN(c2cc(Cl)cc(Cl)c2)CC1,–,9.96 µM (active)
Cc1cc(C)nc(NC(=S)N2CCN(c3nsc4ccccc34)CC2)c1,-7.35,–
Cc1ccnc(N=C(N)N2CCN(c3cccc(C(F)(F)F)c3)CC2)c1,–,28.1 µM (active)
Cc1cc(C)nc(NC(=S)N2CCN(c3ccncc3)CC2)c1,7.96,–

Structure (SMILES),"activity change, negative = inhibition [%]",Potency
COc1cccc(NC(=S)N2CCN(c3ccc(C(F)(F)F)cc3[N+](=O)[O-])CC2)n1,-3.46,–
Cc1ccnc(NC(=S)N2CCN(c3cccc(C(F)(F)F)c3)CC2)c1,–,28.1 µM (active) and 9.96 µM (active) and 25 µM (active)
FC(F)(F)c1cccc(N2CCN(C(=S)Nc3cc(C(F)(F)F)ccn3)CC2)c1,–,19.9 µM (active)
Cc1cc(C)nc(NC(=S)N2CCN(c3ccc(Cl)c(Cl)c3Cl)CC2)c1,6.12,–
CCN1CCN(C(=S)c2ccc(O)cc2)CC1,6.5,–
Cc1cc(C)nc(NC(=S)N2CCN(c3ccc4ncccc4c3[N+](=O)[O-])CC2)c1,1.59,–
Cc1ccnc(N(C)C(=S)N2CCN(c3cccc(C(F)(F)F)c3)CC2)c1,-10.8,–
COc1cccc(NC(=S)N2CCN(c3ccc(Cl)cc3Cl)CC2)n1,-2.52,–
Cc1cc(C)nc(NC(=S)N2CCN(c3nccc4ccccc34)CC2)c1,-1.21,–
Cc1ccnc(NC(=S)N2CCN(c3ccc(Cl)c(Cl)c3)CC2)c1,–,28.1 µM (active)
COc1cccc(NC(=S)N2CCN(c3cccc(C(F)(F)F)n3)CC2)n1,-11.6,–
Cc1cc(C)nc(NC(=S)N2CCN(c3cccc(S(C)(=O)=O)c3)CC2)c1,-7.99,–
CC(=O)c1ccc(N2CCN(C(=S)Nc3cc(C)ccn3)CC2)cc1,-7.72,–
Cc1cc(C)nc(NC(=S)N2CCN(Cc3cccc4ccccc34)CC2)c1,2.15,–
FC(F)(F)c1cnc(N2CCN(C(=S)Nc3cc(Cl)ccn3)CC2)c(Cl)c1,-6.14,–
Cc1cc(C)nc(NC(=S)N2CCN(c3ccc4nncn4c3)CC2)c1,1.53,–
Cc1cc(C)nc(NC(=S)N2CCN(c3ccc(Cl)cc3C(F)(F)F)CC2)c1,-3.78,–
FC(F)(F)c1cccc(N2CCN(C(=S)Nc3cc4ccccc4cn3)CC2)c1,-4.29,–
Cc1cc(C)nc(NC(=S)N2CCN(c3ccsc3)CC2)c1,-8.98,–
COc1ccnc(NC(=S)N2CCN(c3ccc(Cl)cc3Cl)CC2)c1,-6.72,–
